Shown is part of a subset that was picked to be rich in hits.
Dicer inh – inhibitors of Dicer pre-microRNA processing, primary screen, biochemical, cat-ELCCA, chemiluminescence; Endoribonuclease Dicer (Homo sapiens), Q9UPY3; hit rate 6% among 47,000; cat-ELCCA pre-miR-21 Dicer processing; stronger effect = higher value; z-score at 25 µM; in the data active means z-score above about 3, passing the limit was not always enough;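 further: higher signal means more uncleaved substrate so more Dicer inhibition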
A number is an active result; - = inactive.

SMILES	Dicer inh
N#Cc1c(-c2ccccc2)nc(SCc2ccccc2)[nH]c1=O	-
CCOC(=O)CCn1cnc2c1c(=O)n(C)c(=O)n2C	-
O=C(Nc1ccc(Cl)cc1Cl)N1CCCCC1	-
CCC(C)c1ccc(NCN2C(=O)c3ccccc3C2=O)cc1 (stereo unspecified)	3.11
N#Cc1c(N2C(=O)C3CC=C(Cl)CC3C2=O)sc2c1CCCC2 (stereo unspecified)	-
CS(=O)c1ccc(Oc2ccc(C(F)(F)F)cc2[N+](=O)[O-])cc1 (stereo unspecified)	-
CCn1nc(C)cc1/C(N)=N/OC(=O)c1cc(Cl)cc(Cl)c1	-
Cc1ccc(C2c3c(oc4ccccc4c3=O)C(=O)N2c2ccc(C)cn2)cc1 (stereo unspecified)	4.15
O=C(c1cccc([N+](=O)[O-])c1)c1cc2cc(Br)cc(Br)c2o1	-
CC(=NCc1cccc(CN=C(C)c2ccccc2O)c1)c1ccccc1O	-
Oc1ccc2ccccc2c1C1Nc2cccc3cccc(c23)N1	-
CCOC(=O)CCS(=O)(=O)c1ccc(Cl)cc1	-
Cc1nccn1CC(=O)N1c2ccccc2Sc2ccccc21	5.53
CCOC(=O)C(O)(NC(=O)c1ccccc1Cl)C(F)(F)F (stereo unspecified)	-
Cc1ccc(C)n1-c1ccc(Br)cc1C(=O)O	-
COc1cc2[nH]c(Nc3ccc(Cl)cc3)c([N+](=O)[O-])c2cc1OC	-
COc1ccc2nc(C)cc(N3CCOCC3)c2c1	-
O=c1oc(-c2cccc(C(F)(F)F)c2)nc2cccc(F)c12	-
COC(=O)c1scc2c(Sc3nccn3C)cc(C(F)(F)F)nc12	-
COc1ccc(NC2=NS(=O)(=O)c3ccccc32)c(OC)c1	-
Ic1ccc(Sc2c(-c3ccccc3)nc3ccccn23)cc1	-
O=c1nc(/C=C/c2ccc(-c3cccc(F)c3)o2)cc(C(F)(F)F)[nH]1	3.1
CCOC(=O)C1CCCN(C(=O)c2ccc(Cl)cc2Cl)C1 (stereo unspecified)	-
Cc1cc(C)c2nc(Nc3nc(C)cc(=O)[nH]3)nc(C)c2c1	-
O=C1CC(c2ccccc2)c2ccc3ccccc3c2N1 (stereo unspecified)	-
SMILES	Dicer inh
Cc1ccc(S(=O)(=O)NC(=O)Nc2cc(C)on2)cc1	-
Cc1ccc2oc(-c3cc(N)ccc3Cl)nc2c1	-
C(#Cc1ccccc1)CNCCc1c[nH]c2ccccc12	4.1
COC(=O)/C=C1\Nc2ccccc2NC1=O	-
CCOc1ccc(C2C(C(=O)OCCSCC)=C(C)NC3=C2C(=O)CCC3)cc1 (stereo unspecified)	-
C=CCN=C1NC(=O)C(CC(=O)Nc2ccc(Cl)cc2)S1 (stereo unspecified)	-
CCOC(=O)c1c(C)n(-c2cccc(Br)c2)c2ccc(O)cc12	6.53
COc1cccc(C2N3CCCN2CC3)c1OCc1ccccc1 (stereo unspecified)	-
O=C(CC1SCCNC1=O)Nc1ccc2c(c1)OCO2 (stereo unspecified)	-
CCN(C(=O)Nc1c(-c2c(Cl)cccc2Cl)noc1C)c1ccccc1	-
Cc1cc(Br)ccc1NCN1C(=O)c2ccccc2C1=O	-
c1ccc(-c2cc(N3CCOCC3)c3ccccc3n2)cc1	-
Cc1cccc(CN2CCN(CC3CC4C=CC3C4)CC2)c1 (stereo unspecified)	-
Nc1nc2nccc(-c3ccccc3)n2n1	-
FC(F)(F)c1cc(-c2cccs2)nc2cc(-c3ccco3)nn12	3.5
CC1=C(C(=O)OCCOc2ccccc2)C(c2cccnc2)C2=C(CC(C)(C)CC2=O)N1 (stereo unspecified)	3.46
Cc1ccc2nc(C3C(=O)c4ccc(O)cc4C3=O)cc(C)c2c1 (stereo unspecified)	3.7
Cc1ccc(-c2csc(Nc3ccc(S(N)(=O)=O)cc3)n2)cc1	7.1
Cc1ccc(-c2nnc(SCC(=O)OC(C)C)o2)cc1	-
CCCC12CN3CC(CCC)(CN(C1)C3c1ccc(O)cc1)C2=O (stereo unspecified)	-
COc1ccc(C2CC(=O)C=C(NC3Cc4ccccc4C3)C2)cc1 (stereo unspecified)	-
COc1cc(OC)cc(C(=O)Nc2nc3c(s2)Cc2cc(OC)ccc2-3)c1	-
Cc1ccc(/C=C2/N=C(c3ccccc3)NC2=O)cc1	-
CN(C)c1c(F)cc(C(=O)Nc2cc(C(F)(F)F)cc(C(F)(F)F)c2)cc1F	-
CC1CCN(/C(=N/S(=O)(=O)c2ccc(-n3nc(C(F)(F)F)cc3-c3cccs3)cc2)NN)CC1	-
SMILES	Dicer inh
CCc1ccc(-c2csc(Nc3ccc(S(N)(=O)=O)cc3)n2)cc1	-
COc1ccc(CCNC(=O)c2c(-c3ccccc3Cl)noc2C)cc1OC	-
FC(F)(F)c1cc(Cl)cnc1N1CCN(C(c2ccccc2)c2ccccc2)CC1	-
COC(=O)c1c(NC(=O)c2cc3ccccc3o2)sc2c1CCC2	-
CCCn1c(=O)c2[nH]cnc2n(-c2ccc(Cl)cc2)c1=O	-
O=C(O)c1ccc2nc(-c3ccc(O)cc3)sc2c1	4.49
CC1=NN(c2cccc(C(=O)O)c2)C(=O)C1	-
COc1ccc(NC(=O)c2cc3nc(-c4ccco4)cc(C(F)(F)F)n3n2)cc1OC	-
COc1ccc(OC)c(C2SCCN2S(=O)(=O)c2ccc(F)cc2)c1 (stereo unspecified)	-
CCOC(=O)c1c(NC(=O)Nc2cccc(Cl)c2)sc(C)c1-c1ccccc1	-
Cc1cc(Sc2ccccn2)nc(N)n1	-
Cn1nc(C(F)(F)F)c(-c2ccc(Br)cc2)c1NC(=O)C(C)(C)C	-
Cc1cc(C)n(NC(=S)NCc2cccs2)c(=O)c1C#N	-
N#CC1=C2N=C(N)c3ccccc3N2C2=C(C(=O)CCC2)C1c1cccnc1 (stereo unspecified)	-
O=c1oc2ccccc2n1Cc1ccc(Cl)cc1	-
CC1c2ccsc2CCN1S(=O)(=O)c1cc(C(F)(F)F)cc(C(F)(F)F)c1 (stereo unspecified)	-
O=C1CCC2C(=O)N(CC(=O)N3CCCC3)C(=O)C2C1 (stereo unspecified)	-
COc1ccc(C(=O)CC2(O)C(=O)Nc3ccccc32)cc1OC (stereo unspecified)	-
Brc1ccc2c(c1)c(-c1ccccc1)nc1nnnn12	-
CC1=C(C(=O)OC(C)C)C(c2sccc2C)n2c(nc3ccccc32)N1 (stereo unspecified)	3.52
c1ccc(-c2cc3nccc(-c4ccccc4)n3n2)cc1	-
CCc1ccnc(NS(=O)(=O)c2ccc(C)cc2)c1	-
CCc1nn2c(N)c(C#N)cnc2c1-c1ccc(F)cc1	-
CC(=O)c1sc(-c2cccs2)cc1N	-
Cn1c(-c2ccc(F)cc2)cnc1NCc1ccccc1F	-
SMILES	Dicer inh
CC(C)N1CCN(c2ncnc3scc(-c4ccccc4)c23)CC1	-
C=CCSc1nc2c(c(/C=C/c3ccccc3)c1C#N)CCC2	-
CN(CCCN1c2ccccc2CCc2ccccc21)CC(=O)c1ccc(Cl)cc1	-
N#CCCC1CCCCCCCCCCC1=O (stereo unspecified)	-
COc1ccc(C2Nc3ccc4ccccc4c3C3=C2C(=O)CCC3)cc1OC (stereo unspecified)	4.5
COc1cc(C2Nc3cccc4cccc(c34)N2)ccc1O	3.6
O=C(Nc1ccc2c(c1)OCO2)c1cnn2c(C(F)(F)F)cc(-c3ccco3)nc12	-
O=c1sc2ccccc2c(Nc2ccccc2)c1[N+](=O)[O-]	3.6
CC(=O)c1nnn(-c2cc(C(F)(F)F)cc(C(F)(F)F)c2)c1C	-
CC(C)Cc1ccc(C(C)C(=O)Nc2nn(C)c3ccccc23)cc1 (stereo unspecified)	-
CSc1nnc(SC2=CC(=O)CC(c3ccccc3)C2)s1 (stereo unspecified)	-
O=C(Nc1nnc(-c2ccc(F)cc2)s1)c1ccc(F)cc1	-
Cc1ccc(-c2nc3n(n2)C(=O)CC(c2ccc4c(c2)OCO4)S3)cc1 (stereo unspecified)	-
O=S(=O)(CS(=O)(=O)Oc1ccc(Cl)cc1Cl)Oc1ccc(Cl)cc1Cl	-
c1ccc(-c2c(-c3ccccc3)n(Cc3ccco3)c3ncn4nc(-c5ccco5)nc4c23)cc1	5.6
COC(=O)C(O)(NC(=O)c1ccccc1Cl)C(F)(F)F (stereo unspecified)	3.85
COc1ccc(OC2C(=O)N(CCc3ccc(Cl)cc3)C2c2ccc3c(c2)OCO3)cc1 (stereo unspecified)	4.9
